From PubChem BioAssay (NCI)
About 83,000 compounds went through this panel and 20% of them were active in at least one assay; those are over-represented in the sample as a whole.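 How to read the values: 0–100, growth inhibition (40 = 60% inhibited); 0, no net growth; -100 to 0, cell death (-40 = 40% of starting cells died; -100 = all dead).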 Values without a mark were called inactive. Calls of active or inactive are those of the source. How the source made its calls: active means growth percent below 10; inactive means the rest.

Key:
Experiment in all cases: NCI-60 one-dose screen, 48 h (100 = growth as untreated, 0 = no growth, -100 = all killed)
Conditions in all cases: 10 µM unless noted
NCI-H23 lung = test system: NCI-H23 lung
NCI-H226 lung = test system: NCI-H226 lung
NCI-H322M lung = test system: NCI-H322M lung
HOP-62 NSCLC = test system: HOP-62 NSCLC
NCI-H460 lung = test system: NCI-H460 lung
HOP-92 NSCLC = test system: HOP-92 NSCLC
NCI-H522 lung = test system: NCI-H522 lung
A549/ATCC NSCLC = test system: A549/ATCC NSCLC
786-0 renal = test system: 786-0 renal
COLO 205 colon = test system: COLO 205 colon
DU-145 prostate = test system: DU-145 prostate
K-562 leukemia = test system: K-562 leukemia
MALME-3M melanoma = test system: MALME-3M melanoma
MDA-MB-231 breast = test system: MDA-MB-231 breast
RXF 393 renal = test system: RXF 393 renal
SF-268 CNS = test system: SF-268 CNS
SF-295 CNS = test system: SF-295 CNS
SF-539 CNS = test system: SF-539 CNS
UACC-257 melanoma = test system: UACC-257 melanoma
M14 melanoma = test system: M14 melanoma

Compound | growth (NCI-H23 lung) | growth (NCI-H226 lung) | growth (NCI-H322M lung) | growth (HOP-62 NSCLC) | growth (NCI-H460 lung) | growth (HOP-92 NSCLC) | growth (NCI-H522 lung) | growth (A549/ATCC NSCLC) | growth (786-0 renal) | growth (COLO 205 colon) | growth (DU-145 prostate) | growth (K-562 leukemia) | growth (MALME-3M melanoma) | growth (MDA-MB-231 breast) | growth (RXF 393 renal) | growth (SF-268 CNS) | growth (SF-295 CNS) | growth (SF-539 CNS) | growth (UACC-257 melanoma) | growth (M14 melanoma)
C#Cc1cccc(Nc2ncnc3cc(OC)c(OCCCCCCC(=O)NO)cc23)c1 | -31.4% (active) | -10.9% (active) | -8.88% (active) | -37.5% (active) | 1.24% (active) | -26.4% (active) | -58.2% (active) | -32.8% (active) | -15.4% (active) | -65% (active) | 0.81% (active) | 5.48% (active) | 2.19% (active) | -16.8% (active) | -49.5% (active) | -3.98% (active) | -53.6% (active) | -1.18% (active) | -47.3% (active) | 2.66% (active)
Cc1cc(NCC(=O)Nc2ccc(-c3nc4ccccc4s3)cc2)no1 | 82.8% | 91% | 102% | 111% | 103% | 100% | 82.1% | 92.3% | 102% | 108% | 95.9% | 83% | 89.5% | 108% | 105% | 87.4% | 96.4% | 105% | 99.7% | 106%
Cc1cc(-c2cc(O)ccc2Cl)cc2nnc(Nc3ccc(OCCN4CCCC4)cc3)nc12 | -63.2% (active) | -51.7% (active) | -94.4% (active) | -66.1% (active) | -81.6% (active) | -69.1% (active) | -49.5% (active) | -70.7% (active) | -60.6% (active) | -61.4% (active) | -89.4% (active) | -63.9% (active) | -68.4% (active) | -80.5% (active) | -73.4% (active) | -69.8% (active) | -76.3% (active) | -86.8% (active) | -75.9% (active) | -51.8% (active)
O=C(NC[C@H](O)CO)c1ccncc1Nc1ccc(I)cc1F | 15.9% | 50.2% | 19.8% | 23.7% | 53.2% | -25.4% (active) | 51.6% | 32.2% | 70.2% | -8.7% (active) | 63.4% | 37.2% | -7.31% (active) | 29.8% | 15.1% | 71.3% | 67.1% | 52.5% | -19.2% (active) | 3.95% (active)
COc1cc(NC2CCC(=O)N2c2ccc(Cl)cc2Cl)cc(OC)c1OC (stereo not given) | 99.4% | 99.9% | 97.3% | 103% | 102% | 83.1% | 99.9% | 99.4% | 103% | 97.7% | 103% | 106% | 93.3% | 111% | 120% | 98.7% | 101% | 101% | 99.1% | 94.9%
COC(=O)c1ccc2c(C(=Nc3ccc(N(C)C(=O)CN4CCN(C)CC4)cc3)c3ccccc3)c(O)[nH]c2c1 | 67.8% | 47% | 58.8% | 38.8% | 92% | 18.4% | 39.1% | 45.8% | 41.4% | 34% | 78.3% | 3.75% (active) | 54.2% | 54.8% | 15.1% | 42.8% | 84.1% | 36.1% | 23% | 50.9%
CO[C@H]1C[C@@H]2CC[C@@H](C)[C@@](O)(O2)C(=O)C(=O)N2CCCC[C@H]2C(=O)O[C@H]([C@H](C)C[C@@H]2CC[C@@H](O)[C@H](OC)C2)CC(=O)[C@H](C)/C=C(\C)[C@@H](O)[C@@H](OC)C(=O)[C@H](C)C[C@H](C)\C=C/C=C/C=C/1C | 51.3% | 47.9% | 43.7% | 43.8% | 31.9% | 41.1% | 39.4% | 35.1% | 42.1% | 44.3% | 42.1% | 24.4% | 35.1% | 49.6% | -4.23% (active) | 39.3% | 22.4% | 27.4% | 53% | 50.3%
